Source: PubChem BioAssay (National Center for Advancing Translational Sciences (NCATS))
Pf growth 96h: P. falciparum growth inhibition at 96 hours. 320,000 compounds, 6.9% hits. P. falciparum luciferase reporter growth, 96 h. AID 504834. Potency, µM (doses to about 28.7 µM), usual class: inhibitors
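Plates of compound plus infected erythrocytes (2% hematocrit, 0.05% parasitemia final) incubate 96 hours, 37 C, 5% CO2. Detection reagent added; reduced luminescence from the parasites' luciferase reporter flags inhibition.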
NS1 function inh: influenza NS1 inhibition; Potency, µM (series often up to 46.1 µM); 270,000 compounds, 0.4% hits; AID 2326; calls by dose curve; note: actives are rising curves; nearly all actives have a fitted effect of over 50% in size
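Compounds were scored for reversing the slow growth caused by influenza A NS1 in S. cerevisiae, measured by optical density at 600 nm. Assay medium contained 2% galactose at pH 6.0; NS1-free yeast of the same strain were the positive control.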
SARS PLpro yeast: SARS-CoV PLP inhibition in yeast; 330,000 compounds, 0.19% hits; Potency, µM (doses to about 32.9 µM), hits mostly activators; AID 485353; S. cerevisiae expressing SARS-CoV PLpro, growth rescue; calls by dose curve; note: nearly all actives have a fitted effect of over 55% in size
Pf growth 48h: P. falciparum growth inhibition at 48 hours (one generation); P. falciparum luciferase growth in erythrocytes, 48 h; Potency, µM (highest dose often 28.7 µM), actives largely listed as inhibitors; 310,000 compounds, 5.9% hits
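Here the parasites carry a stable luciferase gene and grow inside erythrocytes in Albumax-based RPMI medium with compound for one erythrocytic cycle. Activity is scored as loss of luminescent signal.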
Cycloheximide cs: counter-screen hit for Shiga toxin inhibitors, cycloheximide; cell reporter, cycloheximide protein synthesis inhibition counterscreen; max response, %; 300,000 compounds, 12% hits; in the data active = max response mostly above about 13%, no sharp cut-off; inactive = mostly below about 14%; note: read at 38.3 µM for the half of the compounds with a filed dose
Shiga inhibitor: blocks Shiga toxin action in Vero cells; 290,000 compounds, 9.2% hits; inhibition, % at 38.7 µM; Vero cells, Shiga toxin protein synthesis inhibition reporter; in the data active = inhibition mostly above about 28%, no sharp cut-off; inactive = mostly below about 43%
Large screens that a line does not name were inactive. Shown are actives, neighbours in structure and some others; about 21% of the full set was active somewhere. Unless noted, calls come from the whole dose curve; as a rule, active = well fitted inhibition curve with a large enough effect; inconclusive = small, poorly fitted or top-dose-only effect, or another doubt; inactive = no such curve, though single readings can be large or run the other way.

COCCCN(Cc1ccco1)C(=O)CSc1nc2ncccc2[nH]1	Pf growth 96h 13µM
CC1CCCCN1C(=O)CSc1nc2cc3c(cc2c(=O)n1Cc1ccc2c(c1)OCO2)OCO3 (stereo unspecified)	Pf growth 96h 4.1µM, Pf growth 48h inconclusive
CN1C(=O)Cc2cc(S(=O)(=O)Nc3ccc(N4CCOCC4)cc3)ccc21	none
Cc1ccc(C(=O)c2ccccc2C(=O)OCC(=O)NCCc2ccc(Cl)cc2Cl)cc1	Pf growth 96h inconclusive
CCN1CC(c2ccccc2)C(c2ccc(Cl)cc2)=N1 (stereo unspecified)	none
COc1cc(NC(=O)c2ccc([N+](=O)[O-])o2)ccc1NC(=O)c1cccs1	Pf growth 48h inconclusive (no result: NS1 function inh)
O=C(O)c1ccc(/C=C/c2nc3sc4c(c3c(=O)[nH]2)CCC4)cc1	none (no result: NS1 function inh)
COc1ccc(C2CC(c3ccc4ccccc4c3OC(C)=O)=NN2C(=O)/C=C/c2ccccc2)cc1 (stereo unspecified)	Pf growth 96h inconclusive, Pf growth 48h 12µM
COc1cccc(C(=O)Nc2ccccc2NC(=O)c2cccc(OC)c2)c1	Pf growth 96h 14.7µM (no result: Shiga inhibitor)
Cc1ccc(NC(=O)c2cccs2)cc1[N+](=O)[O-]	Pf growth 96h inconclusive, Cycloheximide cs 35.6, Shiga inhibitor 38.0
CCc1ccc(-c2ccc(C(=O)C(F)(F)F)[nH]2)cc1	Cycloheximide cs 64.3, Shiga inhibitor 125.8
O=C(OCCN=C1NS(=O)(=O)c2ccccc21)C1CC(=O)N(c2ccc3ccccc3c2)C1 (stereo unspecified)	none (no result: Pf growth 96h)
COCCN1Cc2cc(=O)n3c([nH]c4ccccc43)c2C1=N	Pf growth 96h inconclusive, Pf growth 48h inconclusive, Cycloheximide cs 21.5 (no result: NS1 function inh)
CC(Sc1nncn1C)C(=O)Nc1nnc(-c2ccccc2)s1 (stereo unspecified)	Cycloheximide cs 23, Shiga inhibitor 46
CC1(C)CCCN(Cc2c(O)ccc3c(=O)c(-c4nc5ccccc5s4)c(N)oc23)C1	Pf growth 96h inconclusive, Pf growth 48h inconclusive, Cycloheximide cs 33, Shiga inhibitor 77
Cc1cc(=O)c(C(=O)O)nn1-c1ccccc1	none (no result: NS1 function inh)
Nc1nnc(-c2cccnc2)s1	none
c1ccc(-c2csc(Nc3nc(N4CCOCC4)nc(N4CCOCC4)n3)n2)cc1	Pf growth 48h inconclusive
CCN(CC)c1ccc(C2Nc3cccc4cccc(c34)N2)cc1	Pf growth 96h inconclusive, Pf growth 48h 10µM, Cycloheximide cs 25
FC(F)C(F)(F)c1cc(-c2ccccc2)n[nH]1	Cycloheximide cs 20
Cc1ccccc1C(=O)N1CCC(C(=O)Nc2cccc(S(=O)(=O)N3CCCCC3)c2)CC1	Pf growth 96h inconclusive, Pf growth 48h 15µM (no result: NS1 function inh, Cycloheximide cs, Shiga inhibitor)
O=C(Nc1ccccc1)OCCNC(=O)c1ccccc1	Pf growth 96h inconclusive
O=C(NCCN1CCOCC1)c1noc2c1CCc1ccccc1-2	Cycloheximide cs 49.2, Shiga inhibitor 70.7 (no result: Pf growth 96h)
COc1ccc2c(c1)CCc1c(C(=O)NCc3ccc(F)cc3)noc1-2	Pf growth 96h inconclusive, NS1 function inh inconclusive
N#Cc1nc(/C=C/c2ccccc2)oc1NCCCN1CCOCC1	Cycloheximide cs 33, Shiga inhibitor 83
CCOC(=O)C1(CCOc2ccccc2)CCN(Cc2ccc(NC(C)=O)cc2)CC1	Pf growth 48h 13.1µM
Cc1ccc(NC(=O)COc2ccccc2)cc1Cl	Pf growth 48h inconclusive, Cycloheximide cs 17, Shiga inhibitor 102
C/C=C(\C)C(=O)NCCN1C2=NC[C@H](C(C)C)N2C[C@@H]1Cc1ccc(OC)cc1	none
Cc1cccc(OCC(=O)Nc2ccncc2)c1C	Cycloheximide cs 12
O=C(CCc1nc2cccnc2n1Cc1ccccc1)NCCc1ccc(Cl)cc1	Pf growth 96h inconclusive, Pf growth 48h inconclusive
Cc1ccc2cc3cc(C(=O)NCCC(C)C)oc3nc2c1	Pf growth 96h inconclusive, NS1 function inh inconclusive, Pf growth 48h 10µM
N#Cc1nc(COc2ccc(Cl)cc2Cl)oc1N1CCOCC1	Cycloheximide cs 29.1, Shiga inhibitor 35.5
O=C(Nc1ccc2oc(-c3ccccc3)nc2c1)c1ccncc1	Pf growth 96h inconclusive
COc1cccc(CNc2ccc3[nH]c(=O)[nH]c3c2)c1OCc1ccccc1F	Pf growth 96h inconclusive
C/C(CC(=O)Nc1ccc(N(C)C)cc1)=N\NC(=O)c1ccc(F)cc1	Cycloheximide cs 31, Shiga inhibitor 36
